# Measured values published in PubChem BioAssay AID1053118 (Broad Institute, 2014).
# Results with a measured potency or affinity are listed apart. Active and inactive are the calls of the source.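 The calls were made as follows: active = fitted half-maximal concentration for ATP signal loss at most twice the top valid dose; inconclusive = flat curve between -70 and -30%, or an invalid fit; inactive = flat within ±30%, wrong direction, or potency past limit.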
# Assay: viability loss in HepG2 hepatoma cells – cell-based, cherry-picks, set 5, cytotoxicity control, dose response (AID 1053118)
compound,measurement,value
C=C1C(=O)O[C@@H]2C[C@@H](C)[C@@H]3C=CC(=O)[C@@]3(C)[C@@H](O)[C@H]12,outcome,inactive
